Shown are actives, neighbours in structure and some others; about 21% of the full set was active somewhere.
ELG1 repair inh: ELG1-dependent DNA repair inhibition. HEK293T ELG1-luciferase reporter, luminescence, 16 h; DNA damage induced by 5-fluorouridine. Potency, µM (titrated, usually from 46.1 µM), for the others: at the top dose activity change, negative = inhibition, actives largely listed as inhibitors. 330,000 tested, 2.3% active; further: potency means the concentration at half of the fitted maximal effect; nearly all actives have a fitted effect of over 55% in size
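Step one: seed 2,000 cells per well. Step two: pin-transfer compound or DMSO alongside 5-fluorouridine. Step three: incubate 16 hr, 37 °C, 5% CO2. Step four: add ONE-Glo, wait 30 min, read luminescence.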
DT40 TDP1 no CPT: qHTS for Inhibitors of human tyrosyl-DNA phosphodiesterase 1 (TDP1): qHTS in cells in absence of CPT; 420,000 tested, 15% active; AID 686978, 2013; Potency, µM (series often up to 46.2 µM), inactives show at the highest dose activity change, negative = growth inhibition, most hits filed as inhibitors; DT40 Tdp1-/- hTDP1 cells, no CPT, ATP luminescence, 48 h; further: potency means the concentration at half of the fitted maximal effect; nearly all actives have a fitted effect of over 55% in size
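Luminescent ATP content (CellTiter-Glo) served as the growth readout. Knockout chicken DT40 cells expressing human TDP1 were exposed to compounds without camptothecin for a minimum 48 hr at 37 °C.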
IL-1B inflam inh: inhibitors of inflammasome signaling (IL-1 beta secretion) | THP-1 LPS/ATP IL-1B secretion, AlphaLISA, 16 h; hits give low values | activity change, % at 57.5 µM | 360,000 tested, 4.7% active; in the data active means activity change below about -50%; inconclusive means mostly about -30% to -49%
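THP-1 cells pretreated 1 hr with compounds (up to 57.5 uM final), then stimulated with LPS (250 ng/mL final) plus ATP (1.25 mM final); secreted IL-1B measured by AlphaLISA after 16 hr, decreased signal indicating inhibition.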
VP16 counter: counter-screen for ROR gamma inhibitors: Gal4-VP16 reporter | Drosophila S2 Gal4-VP16 UAS-luciferase, luminescence, 20 h | Potency, µM (titrated, usually from 53.6 µM), inactives show top-dose activity, negative = inhibition, most hits filed as inhibitors | 310,000 tested, 3.5% active;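 further: Gal4-VP16 expression switched on by copper sulfate through the metallothionein promoter; potency means the concentration at half of the fitted maximal effect; nearly all actives have a fitted effect of over 50% in size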
RORg inh: ROR gamma (mouse) transcription inhibition; Potency, µM (series often up to 53.6 µM), for the others: top-dose activity change, negative = inhibition, usual class: inhibitors; P51450; Drosophila S2 Gal4-RORgamma UAS-luciferase reporter, 20 h; AID 2551; 310,000 tested, 5.4% active; further: potency means the concentration at half of the fitted maximal effect; nearly all actives have a fitted effect of over 60% in size
Target sequence (P51450 whole entry, looked up, the tested form may be a part): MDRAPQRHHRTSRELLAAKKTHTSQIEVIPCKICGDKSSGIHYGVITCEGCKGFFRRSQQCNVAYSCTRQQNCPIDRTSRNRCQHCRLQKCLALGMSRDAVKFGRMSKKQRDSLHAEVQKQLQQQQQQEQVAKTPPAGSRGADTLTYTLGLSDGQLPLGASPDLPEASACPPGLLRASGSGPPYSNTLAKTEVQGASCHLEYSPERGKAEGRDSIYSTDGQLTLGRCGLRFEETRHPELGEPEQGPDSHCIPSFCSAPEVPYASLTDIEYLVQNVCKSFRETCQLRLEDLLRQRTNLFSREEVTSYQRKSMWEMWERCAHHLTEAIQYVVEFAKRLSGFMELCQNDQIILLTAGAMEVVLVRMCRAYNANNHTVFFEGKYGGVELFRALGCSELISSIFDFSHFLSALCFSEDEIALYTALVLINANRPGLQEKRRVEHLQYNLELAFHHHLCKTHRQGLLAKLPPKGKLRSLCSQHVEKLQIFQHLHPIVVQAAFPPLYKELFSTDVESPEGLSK
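A Gal4/UAS one-hybrid system in insect cells: metallothionein-promoter Gal4–ROR gamma fusion plus Photinus luciferase reporter. Copper sulfate 700 uM final, 20 hr ambient incubation, luminescent detection after 10 min with reagent.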
TDP1 cell CPT: growth inhibition of DT40 Tdp1-/-;hTDP1 cells with camptothecin (screen for TDP1 inhibitors). chicken DT40 Tdp1-/-;hTDP1 cells + 20 nM CPT, ATP luminescence, 48 h. Potency, µM (top dose mostly 46.2 µM), inactives show at the top dose activity change, negative = growth inhibition, usual class: inhibitors. 420,000 tested, 12% active. AID 686979; further: potency means the concentration at half of the fitted maximal effect; nearly all actives have a fitted effect of over 55% in size
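Chicken DT40 Tdp1-/- cells stably complemented with human TDP1 were seeded at 400 cells/well in medium containing 20 nM camptothecin, exposed to pin-transferred compounds, and grown at 37 °C for at least 48 hr. Viability was read as ATP luminescence.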
Numbers without * were called inactive; i = inactive; ? = inconclusive; nt = not tested or not shown; [ ] = dose if it differs, or a comment. Unless noted, the call rests on the fitted dose curve; in most records, active means well fitted curve in the direction sought with a large enough effect; inconclusive means small, poorly fitted or top-dose-only effect, or another doubt; inactive means no such curve, though single readings can be large; an effect the other way counts as inactive or inconclusive. On the % scale 0 is the no-effect control and ±100 the full control effect.

SMILES	ELG1 repair inh	DT40 TDP1 no CPT	IL-1B inflam inh	VP16 counter	RORg inh	TDP1 cell CPT
CCCN(CC(=O)Nc1ccc(Cl)cc1Cl)C(=O)/C=C/c1ccco1	4%	16µM*	-24	-4%	?	?
COc1ccc2c(c1)C(C)=CC(C)(C)N2S(=O)(=O)c1ccc(C)cc1	-3%	5.2µM*	69	1%	-39%	5.8µM*
COc1ccccc1NC(=O)N1CCN(c2ccnc3cc(Cl)ccc23)CC1	12µM*	16µM*	-75*	-21%	-10%	?
COc1cc(C2SCC(=O)N2c2nnc(C34CC5CC(CC(C5)C3)C4)s2)cc(OC)c1OC (configuration not stated)	-2%	?	-55*	-13%	-15%	18µM*
O=C1Nc2ccccc2/C1=C\C(=O)c1ccccc1	?	2.1µM*	-21	?	13µM*	2.9µM*
CCC(C)N1CCC2(CC1)N=c1c(c3c4c5c(C)c(O)c3c(O)c1=NC(=O)C(C)=CC=C[C@H](C)[C@H](O)[C@@H](C)[C@@H](O)[C@@H](C)[C@H](OC(C)=O)[C@H](C)[C@@H](OC)C=CO[C@@](C)(O5)C4=O)N2 (some centres not stated)	2%	18µM*	?	nt	nt	13µM*
Cc1cc(/C=C2/C(=O)NN(c3ccccc3)C2=O)c(C)n1-c1ccc(O)cc1	?	18µM*	-29	4µM*	14µM*	?
COc1ccc(CC(=O)Nc2nc(-c3ccc(OC)c(OC)c3)cs2)cc1OC	18µM*	21µM*	-86*	?	?	?
Clc1cccc(C2Nc3cccc4cccc(c34)N2)c1	-5%	10µM*	-23	-11%	-30%	5.2µM*
CC(C)(C)OC(=O)N1CCNc2ccccc2C1	14%	-27%	5	?	4µM*	-19%
O=C(CC[C@H]1O[C@@H](n2ccc(=O)[nH]c2=O)[C@H](O)[C@@H]1O)N[C@H](Cc1ccccc1)C(=O)NC1CCCCC1	nt	1%	20	nt	nt	3%
O=C1c2ccccc2-c2onc3ccc(NCc4ccco4)c1c23	1%	23µM*	-97*	-28%	?	?
C=C1C(=O)N(C)CCC1C(CC)C(=O)OC (configuration not stated)	nt	4%	-28	nt	nt	0%
CC(C)CNC(=O)C1(C)CCCN1Cc1ccc(S(C)(=O)=O)cc1 (configuration not stated)	nt	-7%	-22	nt	nt	-28%
Cc1ccccc1NC(=O)CSc1nc2ccc(NC(=O)CCc3ccccc3)cc2s1	nt	9.2µM*	nt	nt	nt	?
C=CCOC(=O)C1=C(C)NC(C)=C(C(=O)OCC=C)C1c1ccc(C)o1	?	?	-77*	?	?	?
CCOC(=O)[C@H]1[C@H]2COc3ccc(Cl)cc3[C@@H]2N2C(=O)c3cc(OC)ccc3NC(=O)[C@@]12C	-23%	23µM*	-27	nt	nt	?
CCOC(=O)N1CCC(NC(=O)c2cnn(-c3ccc(C)cc3)c2C2CCN(C(=O)OC(C)(C)C)CC2)CC1	nt	?	nt	nt	nt	21µM*
CCCCc1cc(O)c(CCCC)c(O)c1	?	13µM*	?	?	-5%	21µM*
CCCCNC(=O)c1nc(-c2cnccn2)oc1-c1ccc(Cl)cc1	nt	?	-22	nt	nt	?
COc1ccc2c(c1)c(C(=O)N/N=C/c1ccc(Cl)cc1)c(C)n2C	?	?	?	13%	?	?
COc1ccccc1NC(=S)NNC(=O)c1ccc(O)cc1	?	4%	16	?	?	-1%
CCCCN(CC)CCCNC(=O)c1ccc2c(c1)N(CC)C(=O)c1ccccc1S2(=O)=O	27%	1%	0	3%	7%	-17%
COC(=O)c1cc(=O)nc(NN=C2c3ccccc3-c3ccccc32)s1	nt	?	0	nt	nt	23µM*
CC(=O)CCOC1CCCCO1 (configuration not stated)	nt	nt	nt	4%	9%	nt
SMILES	ELG1 repair inh	DT40 TDP1 no CPT	IL-1B inflam inh	VP16 counter	RORg inh	TDP1 cell CPT
COc1cc2ccccc2cc1C(=O)Nc1ccc2oc(-c3ccccc3)nc2c1	nt	16µM*	nt	nt	nt	16µM*
Oc1ccccc1CNCCCN1CCOCC1	-1%	23%	15	8%	-27%[1.91 µM]	0%
CCOC(=O)c1sc2ncnc(NCC(c3cccs3)N(C)C)c2c1C (configuration not stated)	-7%	?	3	?	?	29µM*
Cc1ccc(Cl)cc1N1CCN(C(=O)Cc2c(C(=O)O)[nH]c3ccccc23)CC1	4%	-3%	20	-4%	12%	-10%
COc1ccc(NC(=O)C2=C(C)Nc3ncnn3C2c2ccc(O)cc2)cc1 (configuration not stated)	nt	9%	nt	nt	nt	3%
Cc1ccc(C(=O)Nc2ccc3c(c2)OCO3)cc1	?	-29%	-19	-25%	?	?
Cc1ccc(C(=O)c2oc3ccccc3c2NC(=O)COc2ccc(C(C)(C)C)cc2)cc1	nt	-6%	nt	nt	nt	10%
COc1ccc(CNc2ncnc3c2cnn3-c2ccc(Cl)cc2)cc1	nt	-1%	nt	nt	nt	-17%
O=C(NNC1=Nc2ccccc2SC1)c1ccccc1F	5.8µM*	?	-12	0.71µM*	0.89µM*	?
COc1ccccc1NC(=O)c1ccc(NC(=O)c2ccc(=O)[nH]c2)cc1	-3%	?	3	nt	nt	?
CNc1n[nH]c(-c2ccccc2)n1	nt	-4%	-5	nt	nt	3%
COc1ccc(OC)c(C2=Nn3c(nnc3-c3ccc(OC)c(OC)c3)SC2)c1	nt	nt	nt	28%	-27%	nt
O=C(OCc1ccccc1)/C(=C/c1cccc(Br)c1)NC(=O)c1ccco1	?	?	0	nt	nt	?
Nc1ccc2c(c1)C(=O)C(=O)c1ccccc1-2	4.6µM*	0.92µM*	-122*	2.8µM*	1.8µM*	0.65µM*
OCCOCCn1c(CCNc2nc(-c3ccc(Cl)cc3)cs2)nc2cc(Cl)c(Cl)cc21	nt	?	-16	nt	nt	?
Fc1ccc(CCNc2ncnc3[nH]ncc23)cc1	nt	16µM*	1	nt	nt	?
CC(C)(C)OC(=O)C(Cl)(C(=O)OC(C)(C)C)c1ccc2nnnn2n1	?	?	-79*	?	13µM*	?
Cc1c(NC(=O)c2nn(CC(C)C)c(=O)c3ccccc23)c(=O)n(-c2ccccc2)n1C	0%	-14%	11	nt	nt	-2%
Cc1nn(Cc2c(Cl)cccc2Cl)c(C)c1NC(=O)CCCn1nc([N+](=O)[O-])c(Cl)c1C	?	21µM*	-7	-20%	?	?
COc1ccccc1-c1ccnc(-n2ncc(C(=O)NCc3cccnc3)c2C)n1	nt	-14%	nt	nt	nt	27%[9.04 µM]

Screening results: PubChem, National Center for Advancing Translational Sciences (NCATS)
